One assay deals with T1, UniProt P0AEX5.
T1 sequence (whole entry): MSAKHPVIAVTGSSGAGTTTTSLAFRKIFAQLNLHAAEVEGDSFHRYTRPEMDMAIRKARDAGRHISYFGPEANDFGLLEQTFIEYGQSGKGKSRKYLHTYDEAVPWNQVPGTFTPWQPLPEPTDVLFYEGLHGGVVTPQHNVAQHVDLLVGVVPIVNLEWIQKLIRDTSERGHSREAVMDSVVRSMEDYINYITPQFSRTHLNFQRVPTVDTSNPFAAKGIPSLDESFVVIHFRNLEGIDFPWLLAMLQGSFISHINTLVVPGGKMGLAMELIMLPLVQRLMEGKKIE
Nature of the assay: log2 fold change of tryptic peptide abundance, ligand vs vehicle (limited proteolysis) (log2 ratio); higher = more trypsin-susceptible (destabilized). The conditions noted are these: peptide sequence: EAVMDSVVR; peptide start residue: 177; ligand concentration: 5 mM; sample: E. coli desalted lysate; replicate design: treated before aliquoting. The procedure:
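HT-PELSA: desalted E. coli K-12 BW25113 lysate (with 12 mM MgCl2) incubated with 5 mM ATP (pH 7) or water for 30 min at 25 C, then a 4 min trypsin pulse at 22 C. Peptides were quantified by DIA-MS (4 replicates). Value is the peptide log2 fold change (treated/control); negative = stabilized. Scale: negative = ligand-stabilized region.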

For the next assay, the target named is UniProt O54950. Nature of the assay: log2 fold change of pooled soluble protein (PISA), ligand vs vehicle (log2 ratio); higher = more thermally stabilized. The settings on record: ligand concentration: 20 uM; assay format: PISA pool 52.9/55.5/58.6 C.
Sequence of UniProt O54950 (O54950 whole entry): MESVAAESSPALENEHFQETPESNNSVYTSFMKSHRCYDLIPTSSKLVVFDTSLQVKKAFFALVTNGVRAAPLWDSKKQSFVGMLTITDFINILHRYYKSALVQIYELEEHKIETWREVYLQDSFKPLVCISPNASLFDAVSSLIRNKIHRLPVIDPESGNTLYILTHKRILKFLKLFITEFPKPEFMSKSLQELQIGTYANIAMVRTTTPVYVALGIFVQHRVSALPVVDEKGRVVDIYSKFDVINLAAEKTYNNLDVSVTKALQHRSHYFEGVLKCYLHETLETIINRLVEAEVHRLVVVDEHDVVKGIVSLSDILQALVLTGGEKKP
In the next assay the target is UniProt P31938. The description is as above. The settings on record: ligand concentration: 20 uM; assay format: PISA pool 52.9/55.5/58.6 C.
Sequence of UniProt P31938 (P31938 whole entry): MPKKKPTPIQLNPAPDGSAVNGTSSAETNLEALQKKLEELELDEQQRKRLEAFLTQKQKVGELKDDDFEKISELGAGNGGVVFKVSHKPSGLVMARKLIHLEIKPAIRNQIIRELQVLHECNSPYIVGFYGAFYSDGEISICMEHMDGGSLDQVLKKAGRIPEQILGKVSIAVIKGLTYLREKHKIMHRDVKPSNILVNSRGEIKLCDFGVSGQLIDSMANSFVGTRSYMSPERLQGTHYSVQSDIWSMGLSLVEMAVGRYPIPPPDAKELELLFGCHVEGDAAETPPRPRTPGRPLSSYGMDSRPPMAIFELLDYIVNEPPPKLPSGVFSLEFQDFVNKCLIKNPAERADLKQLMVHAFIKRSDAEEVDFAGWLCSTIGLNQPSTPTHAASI
In the next assay the target is UniProt P41241. Described as above. The conditions noted are these: ligand concentration: 20 uM; assay format: PISA pool 52.9/55.5/58.6 C.
Sequence of UniProt P41241 (P41241 whole entry): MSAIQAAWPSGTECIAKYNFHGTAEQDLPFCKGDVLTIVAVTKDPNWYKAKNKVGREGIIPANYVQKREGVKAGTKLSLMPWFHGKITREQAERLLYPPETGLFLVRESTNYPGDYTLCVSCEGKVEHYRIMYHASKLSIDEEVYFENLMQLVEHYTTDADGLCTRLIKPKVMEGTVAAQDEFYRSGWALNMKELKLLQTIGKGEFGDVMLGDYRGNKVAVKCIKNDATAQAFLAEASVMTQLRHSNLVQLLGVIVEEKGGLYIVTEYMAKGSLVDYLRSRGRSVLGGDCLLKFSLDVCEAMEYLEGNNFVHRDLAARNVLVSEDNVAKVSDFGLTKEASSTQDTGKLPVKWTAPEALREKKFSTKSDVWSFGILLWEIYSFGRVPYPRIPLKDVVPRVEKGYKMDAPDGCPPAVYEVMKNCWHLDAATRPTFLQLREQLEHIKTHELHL
The target in a further assay is UniProt Q3UHJ0. Described as above. The settings on record: ligand concentration: 20 uM; assay format: PISA pool 52.9/55.5/58.6 C.
Sequence of UniProt Q3UHJ0 (Q3UHJ0 whole entry, looked up): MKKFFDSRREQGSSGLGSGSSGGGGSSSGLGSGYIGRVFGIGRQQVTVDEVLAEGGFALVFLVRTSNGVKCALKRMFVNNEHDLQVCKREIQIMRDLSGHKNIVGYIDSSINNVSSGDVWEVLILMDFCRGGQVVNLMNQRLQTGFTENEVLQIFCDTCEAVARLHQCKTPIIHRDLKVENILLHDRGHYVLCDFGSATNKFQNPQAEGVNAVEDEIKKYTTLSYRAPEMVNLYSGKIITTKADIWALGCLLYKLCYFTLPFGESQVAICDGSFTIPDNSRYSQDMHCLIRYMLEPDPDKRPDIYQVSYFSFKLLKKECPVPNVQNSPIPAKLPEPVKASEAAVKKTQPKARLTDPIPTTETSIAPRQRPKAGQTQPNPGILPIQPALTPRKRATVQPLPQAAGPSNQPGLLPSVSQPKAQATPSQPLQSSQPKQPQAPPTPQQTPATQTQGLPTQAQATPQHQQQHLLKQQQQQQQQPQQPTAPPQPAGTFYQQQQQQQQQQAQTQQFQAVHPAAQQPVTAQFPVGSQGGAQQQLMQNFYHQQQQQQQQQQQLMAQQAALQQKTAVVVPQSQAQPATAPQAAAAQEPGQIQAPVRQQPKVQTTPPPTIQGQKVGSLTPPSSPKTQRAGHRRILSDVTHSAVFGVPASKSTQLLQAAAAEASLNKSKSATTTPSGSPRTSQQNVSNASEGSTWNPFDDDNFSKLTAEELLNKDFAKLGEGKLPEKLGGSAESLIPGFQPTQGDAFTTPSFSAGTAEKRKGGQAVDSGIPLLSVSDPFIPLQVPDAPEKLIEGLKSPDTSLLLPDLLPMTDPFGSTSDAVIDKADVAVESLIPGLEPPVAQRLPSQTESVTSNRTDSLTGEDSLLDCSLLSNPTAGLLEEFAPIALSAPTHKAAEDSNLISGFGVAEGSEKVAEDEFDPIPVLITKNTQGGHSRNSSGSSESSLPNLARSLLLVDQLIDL
Another assay deals with T2, UniProt Q5F2E8.
T2 sequence (whole entry): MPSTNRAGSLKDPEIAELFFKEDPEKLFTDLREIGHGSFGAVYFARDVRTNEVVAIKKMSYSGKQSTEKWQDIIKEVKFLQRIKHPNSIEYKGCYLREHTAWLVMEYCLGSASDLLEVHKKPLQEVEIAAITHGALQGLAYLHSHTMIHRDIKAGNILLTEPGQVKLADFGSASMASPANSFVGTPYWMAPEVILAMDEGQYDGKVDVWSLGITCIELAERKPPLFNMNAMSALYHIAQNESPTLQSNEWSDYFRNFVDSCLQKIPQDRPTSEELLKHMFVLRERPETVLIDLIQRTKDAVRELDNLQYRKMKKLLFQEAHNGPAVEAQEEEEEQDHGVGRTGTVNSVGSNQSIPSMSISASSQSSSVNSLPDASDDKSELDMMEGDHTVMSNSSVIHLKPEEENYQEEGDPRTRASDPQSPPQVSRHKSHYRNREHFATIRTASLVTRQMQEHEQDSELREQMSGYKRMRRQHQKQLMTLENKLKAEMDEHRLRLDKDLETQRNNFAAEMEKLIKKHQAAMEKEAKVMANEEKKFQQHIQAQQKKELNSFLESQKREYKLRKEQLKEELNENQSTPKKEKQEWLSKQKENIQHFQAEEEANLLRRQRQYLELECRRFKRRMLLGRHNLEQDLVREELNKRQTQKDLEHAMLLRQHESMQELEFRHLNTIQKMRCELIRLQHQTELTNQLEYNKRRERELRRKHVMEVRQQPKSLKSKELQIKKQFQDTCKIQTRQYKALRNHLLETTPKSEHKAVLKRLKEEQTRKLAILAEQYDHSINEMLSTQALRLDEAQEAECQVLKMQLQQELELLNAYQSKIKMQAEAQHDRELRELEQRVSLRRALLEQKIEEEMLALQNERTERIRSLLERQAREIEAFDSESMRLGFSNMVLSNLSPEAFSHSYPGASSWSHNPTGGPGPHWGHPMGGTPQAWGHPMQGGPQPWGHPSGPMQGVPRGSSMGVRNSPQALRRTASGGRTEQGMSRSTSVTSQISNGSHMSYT
The description is as above. The conditions noted are these: ligand concentration: 20 uM; assay format: PISA pool 52.9/55.5/58.6 C.

In the next assay the target is UniProt Q63932. The assay is described as above. The settings on record: ligand concentration: 20 uM; assay format: PISA pool 52.9/55.5/58.6 C.
Sequence of UniProt Q63932 (Q63932 whole entry): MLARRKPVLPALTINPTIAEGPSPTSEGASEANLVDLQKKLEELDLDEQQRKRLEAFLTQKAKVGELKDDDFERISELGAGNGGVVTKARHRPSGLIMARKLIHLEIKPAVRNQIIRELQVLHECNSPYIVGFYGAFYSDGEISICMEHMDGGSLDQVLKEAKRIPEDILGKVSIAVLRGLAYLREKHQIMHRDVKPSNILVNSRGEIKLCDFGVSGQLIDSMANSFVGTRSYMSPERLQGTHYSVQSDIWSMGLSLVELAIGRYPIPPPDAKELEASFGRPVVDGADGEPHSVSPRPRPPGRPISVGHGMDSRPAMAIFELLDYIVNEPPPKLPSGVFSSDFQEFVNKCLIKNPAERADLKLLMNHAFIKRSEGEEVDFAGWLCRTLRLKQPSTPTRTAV
For a further assay, the target named is T3, UniProt Q64464.
T3 sequence (whole entry): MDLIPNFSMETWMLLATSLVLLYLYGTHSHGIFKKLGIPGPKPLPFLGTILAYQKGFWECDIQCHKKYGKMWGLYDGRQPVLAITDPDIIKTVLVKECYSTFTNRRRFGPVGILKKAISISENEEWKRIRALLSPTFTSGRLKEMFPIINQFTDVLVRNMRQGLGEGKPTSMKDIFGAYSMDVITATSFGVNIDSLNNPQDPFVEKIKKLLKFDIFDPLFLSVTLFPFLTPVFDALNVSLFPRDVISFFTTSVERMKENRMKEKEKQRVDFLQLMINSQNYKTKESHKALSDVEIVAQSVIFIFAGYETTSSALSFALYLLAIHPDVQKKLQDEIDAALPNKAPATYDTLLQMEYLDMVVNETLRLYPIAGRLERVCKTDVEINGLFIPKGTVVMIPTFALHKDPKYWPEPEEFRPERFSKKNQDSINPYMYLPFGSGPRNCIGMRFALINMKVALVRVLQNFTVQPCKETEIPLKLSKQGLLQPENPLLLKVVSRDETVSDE
The assay is described as above. The conditions noted are these: ligand concentration: 20 uM; assay format: PISA pool 52.9/55.5/58.6 C.

The next assay deals with T4, UniProt Q6PIU9.
T4 sequence (whole entry): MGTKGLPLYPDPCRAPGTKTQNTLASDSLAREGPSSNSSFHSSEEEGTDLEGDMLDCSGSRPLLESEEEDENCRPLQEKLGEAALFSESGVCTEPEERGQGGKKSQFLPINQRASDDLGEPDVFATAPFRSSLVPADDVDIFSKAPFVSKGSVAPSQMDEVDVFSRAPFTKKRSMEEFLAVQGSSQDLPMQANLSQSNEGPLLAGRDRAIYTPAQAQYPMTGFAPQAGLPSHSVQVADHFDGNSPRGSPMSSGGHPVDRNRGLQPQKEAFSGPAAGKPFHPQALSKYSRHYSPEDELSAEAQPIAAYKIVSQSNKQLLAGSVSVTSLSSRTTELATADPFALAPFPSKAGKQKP
The description is as above. The conditions noted are these: ligand concentration: 20 uM; assay format: PISA pool 52.9/55.5/58.6 C.

The target of another assay is UniProt Q8BRK8. The description is as above. The settings on record: ligand concentration: 20 uM; assay format: PISA pool 52.9/55.5/58.6 C.
Sequence of UniProt Q8BRK8 (Q8BRK8 whole entry): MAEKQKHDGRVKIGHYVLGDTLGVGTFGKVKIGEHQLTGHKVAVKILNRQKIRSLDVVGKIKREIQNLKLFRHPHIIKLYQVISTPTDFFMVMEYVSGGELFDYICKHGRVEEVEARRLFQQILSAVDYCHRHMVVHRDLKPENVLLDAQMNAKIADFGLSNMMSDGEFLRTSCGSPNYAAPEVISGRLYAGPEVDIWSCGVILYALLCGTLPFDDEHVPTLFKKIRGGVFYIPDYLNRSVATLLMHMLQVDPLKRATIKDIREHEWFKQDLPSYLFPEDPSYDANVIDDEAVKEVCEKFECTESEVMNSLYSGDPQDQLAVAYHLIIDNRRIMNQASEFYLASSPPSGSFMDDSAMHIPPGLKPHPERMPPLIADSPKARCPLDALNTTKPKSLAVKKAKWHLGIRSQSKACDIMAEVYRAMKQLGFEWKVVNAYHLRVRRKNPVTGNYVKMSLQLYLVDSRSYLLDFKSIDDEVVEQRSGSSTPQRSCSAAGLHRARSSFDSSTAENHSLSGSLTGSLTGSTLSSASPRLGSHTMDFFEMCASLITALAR
Another assay addresses UniProt Q8BTW9. The assay is described as above. The settings on record: ligand concentration: 20 uM; assay format: PISA pool 52.9/55.5/58.6 C.
The target in a further assay is T5, UniProt Q8BYY4.
T5 sequence (whole entry): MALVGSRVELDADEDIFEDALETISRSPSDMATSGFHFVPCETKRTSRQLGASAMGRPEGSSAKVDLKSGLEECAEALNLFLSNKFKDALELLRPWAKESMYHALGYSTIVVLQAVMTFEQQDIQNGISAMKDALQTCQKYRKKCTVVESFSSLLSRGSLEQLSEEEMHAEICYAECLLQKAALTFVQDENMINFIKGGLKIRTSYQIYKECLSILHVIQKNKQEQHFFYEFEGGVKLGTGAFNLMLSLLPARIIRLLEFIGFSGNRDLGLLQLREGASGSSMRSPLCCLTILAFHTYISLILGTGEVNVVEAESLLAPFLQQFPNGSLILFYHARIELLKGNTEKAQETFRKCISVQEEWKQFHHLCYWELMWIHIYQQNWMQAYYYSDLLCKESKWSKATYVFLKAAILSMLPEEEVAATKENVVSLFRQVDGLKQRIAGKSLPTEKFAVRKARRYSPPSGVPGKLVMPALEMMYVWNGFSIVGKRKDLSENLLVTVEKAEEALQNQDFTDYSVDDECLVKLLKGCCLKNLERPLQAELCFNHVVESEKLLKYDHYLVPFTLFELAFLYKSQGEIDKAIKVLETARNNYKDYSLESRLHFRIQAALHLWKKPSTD
The description is as above. The conditions noted are these: ligand concentration: 20 uM; assay format: PISA pool 52.9/55.5/58.6 C.

In another assay the target is UniProt Q9EQ20. The assay is described as above. The settings on record: ligand concentration: 20 uM; assay format: PISA pool 52.9/55.5/58.6 C.
Sequence of UniProt Q9EQ20 (Q9EQ20 whole entry): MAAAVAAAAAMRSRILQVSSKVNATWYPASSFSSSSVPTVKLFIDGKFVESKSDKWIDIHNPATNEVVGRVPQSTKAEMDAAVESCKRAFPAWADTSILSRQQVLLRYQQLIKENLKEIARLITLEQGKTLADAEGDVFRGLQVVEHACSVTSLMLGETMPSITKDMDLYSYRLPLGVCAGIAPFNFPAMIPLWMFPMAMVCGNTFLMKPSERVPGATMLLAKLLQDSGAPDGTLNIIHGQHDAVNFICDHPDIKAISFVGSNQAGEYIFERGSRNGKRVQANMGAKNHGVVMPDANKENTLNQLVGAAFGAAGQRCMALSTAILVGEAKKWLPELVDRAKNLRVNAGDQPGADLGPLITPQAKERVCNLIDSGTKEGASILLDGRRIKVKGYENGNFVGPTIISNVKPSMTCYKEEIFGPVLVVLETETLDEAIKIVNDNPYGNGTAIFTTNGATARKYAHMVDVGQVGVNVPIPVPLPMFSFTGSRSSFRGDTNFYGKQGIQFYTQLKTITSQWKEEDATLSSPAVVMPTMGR
A further assay has as its target T6, UniProt Q9JI10.
T6 sequence (whole entry): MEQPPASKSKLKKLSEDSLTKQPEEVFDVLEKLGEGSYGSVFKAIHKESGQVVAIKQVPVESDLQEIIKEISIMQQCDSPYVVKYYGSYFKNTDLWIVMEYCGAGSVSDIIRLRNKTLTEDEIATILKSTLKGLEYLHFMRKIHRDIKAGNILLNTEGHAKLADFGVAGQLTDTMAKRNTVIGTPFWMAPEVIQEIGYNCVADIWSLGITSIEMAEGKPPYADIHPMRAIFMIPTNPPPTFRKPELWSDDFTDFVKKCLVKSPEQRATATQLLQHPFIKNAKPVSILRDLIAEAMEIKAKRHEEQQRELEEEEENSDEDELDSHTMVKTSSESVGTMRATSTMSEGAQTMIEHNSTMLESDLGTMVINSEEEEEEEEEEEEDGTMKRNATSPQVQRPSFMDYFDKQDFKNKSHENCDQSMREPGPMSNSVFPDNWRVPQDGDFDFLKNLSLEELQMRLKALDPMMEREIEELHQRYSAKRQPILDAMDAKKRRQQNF
The assay is described as above. The conditions noted are these: ligand concentration: 20 uM; assay format: PISA pool 52.9/55.5/58.6 C.

The next assay concerns the target T7, UniProt Q9R092.
T7 sequence (whole entry): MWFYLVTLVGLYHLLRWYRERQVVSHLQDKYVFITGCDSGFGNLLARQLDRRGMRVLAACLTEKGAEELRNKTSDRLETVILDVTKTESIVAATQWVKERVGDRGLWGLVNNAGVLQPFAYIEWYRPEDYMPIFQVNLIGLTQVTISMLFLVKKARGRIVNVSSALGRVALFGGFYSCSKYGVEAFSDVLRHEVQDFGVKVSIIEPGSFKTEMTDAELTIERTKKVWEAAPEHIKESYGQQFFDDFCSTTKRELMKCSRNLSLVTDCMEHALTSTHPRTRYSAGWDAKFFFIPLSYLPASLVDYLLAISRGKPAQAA
The assay is described as above. The settings on record: ligand concentration: 20 uM; assay format: PISA pool 52.9/55.5/58.6 C.

In the next assay the target is T8, UniProt Q9R257.
T8 sequence (whole entry): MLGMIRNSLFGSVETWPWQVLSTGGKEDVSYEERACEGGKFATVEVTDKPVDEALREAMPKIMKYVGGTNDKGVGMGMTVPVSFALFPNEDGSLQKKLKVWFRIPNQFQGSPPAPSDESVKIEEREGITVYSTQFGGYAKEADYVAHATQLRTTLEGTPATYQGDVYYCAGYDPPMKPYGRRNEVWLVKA
Described as above. The conditions noted are these: ligand concentration: 20 uM; assay format: PISA pool 52.9/55.5/58.6 C.
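Wherever log2 fold change of tryptic peptide abundance, ligand vs vehicle (limited proteolysis) is given: lysate desalted by size exclusion to strip endogenous ATP, peptide intensities built from DIA-NN precursor signals, and peptides missing any value discarded before comparison.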

Sequence of UniProt Q8BTW9 (Q8BTW9 whole entry): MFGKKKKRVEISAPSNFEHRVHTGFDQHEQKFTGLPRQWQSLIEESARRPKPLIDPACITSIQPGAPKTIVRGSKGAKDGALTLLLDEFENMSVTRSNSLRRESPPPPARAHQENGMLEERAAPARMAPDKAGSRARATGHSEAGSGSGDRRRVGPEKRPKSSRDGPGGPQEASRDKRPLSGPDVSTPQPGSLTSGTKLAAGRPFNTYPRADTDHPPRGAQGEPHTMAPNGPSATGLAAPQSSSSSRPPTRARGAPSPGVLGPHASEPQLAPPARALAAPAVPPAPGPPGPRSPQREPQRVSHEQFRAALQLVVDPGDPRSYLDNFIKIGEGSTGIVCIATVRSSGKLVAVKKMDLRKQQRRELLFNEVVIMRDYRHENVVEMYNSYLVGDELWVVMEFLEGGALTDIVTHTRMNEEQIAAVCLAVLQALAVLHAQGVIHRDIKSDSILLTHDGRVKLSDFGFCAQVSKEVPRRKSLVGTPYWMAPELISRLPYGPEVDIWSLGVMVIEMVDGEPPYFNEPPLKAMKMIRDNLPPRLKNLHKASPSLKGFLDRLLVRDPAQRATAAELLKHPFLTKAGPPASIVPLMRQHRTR

For the compound `Nc1ncnc2c1ncn2[C@@H]1O[C@H](COP(=O)(O)OP(=O)(O)OP(=O)(O)O)[C@@H](O)[C@H]1O` [adenosine 5'-triphosphate], the log2 fold change in the assay with UniProt P0AEX5 was found to be 0.659.

`CN[C@@H]1C[C@H]2O[C@@](C)([C@@H]1OC)n1c3ccccc3c3c4c(c5c6ccccc6n2c5c31)C(=O)NC4` [staurosporine]: the “log2 fold change of pooled soluble protein” value with UniProt O54950 was found to be 0.645; with UniProt P31938 it was 2.14; with UniProt P41241, 1.02; with UniProt Q3UHJ0, 1.91; in the assay with UniProt Q5F2E8, 1.2; with UniProt Q63932, 2.18. Further, the “log2 fold change of pooled soluble protein” value with UniProt Q64464 came to 0.447; in the assay with UniProt Q6PIU9, 0.619; in the assay with UniProt Q8BRK8, 0.661; with UniProt Q8BTW9, 1.36; in the assay with UniProt Q8BYY4 it was 0.552; with UniProt Q9EQ20, 0.615. The “log2 fold change of pooled soluble protein” value with UniProt Q9JI10 is 1.77; in the assay with UniProt Q9R092, 0.855; with UniProt Q9R257 it was 0.471.
